PAX8 reporter – inhibitors of PAX8-driven TPO luciferase reporter, primary screen, RMG-I cells, single concentration. 1.2% of 360,000 active. SteadyGlo, 24 h. inhibition, % at 12.6 µM;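 active means mean replicate inhibition at least 60% with every replicate also reaching 60%; inconclusive means only one of the two criteria is met; inactive means mean below 60% and not all replicates reaching 60%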;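 further: luciferase light reporting Pax8 driven TPO promoter activity; plate controls were median of neutral control wells for no effect and mitoxantrone controls for full effect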
EBV LMP1 NFkB – EBV LMP1-driven NF-kappaB luciferase reporter inhibitors, primary screen, cell-based, luminescence, single point; LMP1-induced NF-kappaB luciferase reporter cells; inhibition, % at 12.5 µM; 0.69% of 350,000 active; in the data active means inhibition above about 41%; inconclusive means no clear call, values can overlap the other calls;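 further: 0% = neutral control wells and 100% = reference inhibitor control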
EWS-Fli block – EWS/Fli-driven NR0B1 reporter inhibitors, primary screen, A673 cells, NR0B1 luciferase, luminescence, MLPCN library; viability-normalised; inhibition, % at 12.6 µM; 0.67% of 350,000 active; AID 651661, 2012;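 active means mean inhibition of at least 50% after viability correction, with every replicate also passing that limit; inconclusive means mean reaches 50% but only one of two replicates passes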;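 further: firefly luciferase signal divided by Alamar Blue viability fluorescence both relative to DMSO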
PGC1a acetyl inh – inhibitors of PGC1a acetylation signal, primary screen, cell-based, U2OS, AlphaScreen, inhibitor mode; AlphaScreen anti-acetyl-lysine; with virally co-expressed GCN5 acetyltransferase; inhibition, % at 15.6 µM; 0.17% of 350,000 active;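 active means every replicate shows inhibition of at least 40%; inconclusive means mean inhibition at least 40% but some replicate below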;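 further: 0% = neutral control wells and 100% = positive control wells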
LGR2 inh – inhibitors of bursicon-induced LGR2 CRE-luciferase signal, primary screen, cell-based, HEK293, CRE-luciferase reporter, bursicon stimulation. Drosophila bursicon receptor LGR2 (rickets). bursicon-stimulated, 4 h. inhibition, % at 9.99 µM. 0.35% of 380,000 active;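 active means drop in luminescence signal, shown as inhibition above about 50% in the replicate tests, limit read from the data, passing the limit was not always enough; inconclusive means probably only some replicates passing the limit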;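 further: agonist challenge used bursicon conditioned medium at about half maximal strength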
TRPM1 prom inh – inhibitors of MITF-dependent TRPM1 promoter reporter, primary screen, cell-based, SK-MEL-5, single point, luciferase. SK-MEL-5 TRPM1 promoter luciferase, 24 h. inhibition, % at 12.5 µM. 0.83% of 330,000 active;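 active means mean inhibition across replicates of 60% or more, whatever share of single replicates reaches that level; inconclusive means some that reach 60%, reason not given; inactive means mean inhibition across replicates below 60%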
The depositor's hits bear a star; u = inconclusive; x = no result given; ! = repeats disagree. Only some compounds are listed: those with a hit (about 2.2% of all), similar ones and a draw of the others.

SMILES | PAX8 reporter | EBV LMP1 NFkB | EWS-Fli block | PGC1a acetyl inh | LGR2 inh | TRPM1 prom inh
C[C@@H]1CCCCO[C@@H](CN(C)C(=O)NC2CCCCC2)[C@H](C)CN([C@@H](C)CO)C(=O)c2cc(NC(=O)Nc3ccc(C(F)(F)F)cc3)ccc2O1 | 76* | x | 9 | 6 | 1 | x
CC(C)NC(=O)Nc1ccc2c(c1)C(=O)N([C@H](C)CO)C[C@@H](C)[C@H](CN(C)S(=O)(=O)c1ccccc1)O2 | -9 | x | 5 | -4 | -1 | x
O=C(Oc1c(CN2CCOCC2)cc(Cl)c2cccnc12)c1ccc(F)cc1 | x | 58* | x | 18 | x | 64*
CN(C)CCCNC(=O)C[C@@H]1CC[C@H]2[C@H](COc3ccc(NC(=O)NC4CCCC4)cc3C(=O)N2C)O1 | -55 | x | -36 | 4 | -13 | x
C[C@@H]1CCCCO[C@@H](CN(C)C(=O)Nc2ccc(F)cc2)[C@H](C)CN([C@@H](C)CO)C(=O)c2cc(NC(=O)C3CCCCC3)ccc2O1 | 11 | x | 3 | -13 | 14 | x
CC1=C([N+](=O)[O-])C(c2cccc(Br)c2)C2=C(N1)c1ccccc1C2=O (configuration not stated) | 85* | -4 | x | 5 | x | 61*
C[C@H]1CCCCO[C@H](CN(C)C(=O)Nc2cccc3ccccc23)[C@@H](C)CN([C@@H](C)CO)C(=O)c2cc(NC(=O)Nc3ccc(C(F)(F)F)cc3)ccc2O1 | -9 | x | 0 | 16 | 26 | x
CS(=O)(=O)Nc1ccc2c(c1)[C@H]1C[C@@H](CC(=O)NCc3ccccn3)O[C@@H](CO)[C@H]1O2 | -9 | x | 1 | 7 | 6 | x
COc1ccc(CN(C)C[C@H]2OCCCC[C@@H](C)Oc3ccc(NC(=O)Nc4ccc(C(F)(F)F)cc4)cc3C(=O)N([C@H](C)CO)C[C@@H]2C)cc1 | 2 | x | -1 | 23 | x | x
O=C(NCCc1ccc(Cl)cc1)c1ccc2c(c1)OCO2 | -181 | -43 | -49 | 3 | -123 | -44
COc1ccc(NC(=O)Nc2cccc3c2O[C@@H](CN(C)C(=O)Nc2ccc4c(c2)OCO4)[C@@H](C)CN([C@H](C)CO)C3=O)cc1 | x | x | -6 | 5 | 4 | x
O=C(C[C@H]1CC[C@H]2[C@@H](COC[C@H](O)CN2Cc2cc(F)ccc2F)O1)NCc1ccc(Cl)cc1 | 14 | x | 4 | 2 | -6 | x
COC(=O)C(CC#Cc1ccc2c(c1)[C@]1(C(=O)N2)[C@H](c2ccccc2OCCO)N2[C@H](c3ccccc3)[C@H](c3ccccc3)OC(=O)[C@H]2[C@@H]1C(=O)N1CCc2cc(OC)c(OC)cc2C1)C(=O)OC | -14 | x | 56* | -26 | x | x
Cc1cccc(CS(=O)(=O)c2ncc(Cl)c(C(=O)NCc3ccccc3)n2)c1 | 4 | -8 | x | -4 | -17 | 87*
C[C@@H]1CN([C@H](C)CO)C(=O)c2cc(NC(=O)CCC(F)(F)F)ccc2O[C@@H](C)CCCCO[C@H]1CN(C)S(=O)(=O)c1ccc(Cl)cc1 | 51 | x | 2 | -4 | 14 | x
COc1ccc(Cn2c(O)c(C=Nc3ccc(OC)cc3)c3ccccc3c2=O)cc1 | -1 | 7 | x | 6 | 24 | 14
C[C@H]1CCCCO[C@@H](CN(C)S(=O)(=O)c2ccccc2)[C@@H](C)CN([C@@H](C)CO)C(=O)c2cc(NC(=O)NC3CCCCC3)ccc2O1 | 69* | x | 14 | -11 | 14 | x
Cc1noc(C)c1NC(=O)Nc1ccc2c(c1)C(=O)N([C@H](C)CO)C[C@H](C)[C@@H](CN(C)C(=O)NC(C)C)OCCCC[C@H](C)O2 | -9 | x | -13 | 9 | 31 | x
O=C1CC(C(=O)Nc2ccccc2)C2(CCCCC2)O1 (configuration not stated) | x | 65* | x | -6 | x | 7
C[C@H](CO)N1C[C@H](C)[C@H](CN(C)S(=O)(=O)c2ccc(Cl)cc2)Oc2c(NC(=O)Nc3ccc(F)cc3)cccc2C1=O | 91* | x | 2 | 12 | x | x
CCOc1cc(CNc2ccc3c(c2)OCCO3)cc(Br)c1OC | x | 32 | x | 21 | x | 62*
CCNC(=O)[C@@H]1[C@@H](CO)[C@@H]2Cn3c(ccc(-c4cccc(F)c4)c3=O)[C@@H]2N1Cc1nccs1 | -2 | x | 3 | 1 | 10 | x
C[C@@H]1CCCCO[C@@H](CN(C)Cc2ccc(Cl)c(Cl)c2)[C@H](C)CN([C@H](C)CO)C(=O)c2cc(NS(=O)(=O)c3ccc(F)cc3)ccc2O1 | 85* | x | 27 | 15 | 16 | x
C[N+](C)(C)CCN(Cc1ccc(Cl)cc1)c1ccccn1 | 42 | -2 | x | -2 | x | 2
O=C(N/N=C/c1ccccc1)c1ccc2c(c1)OCO2 | -65 | 6 | -15 | 0 | 21 | -42
SMILES | PAX8 reporter | EBV LMP1 NFkB | EWS-Fli block | PGC1a acetyl inh | LGR2 inh | TRPM1 prom inh
COc1ccccc1C#Cc1ccc2c(c1)O[C@@H](CN(C)C(C)=O)[C@H](C)CN([C@@H](C)CO)S2(=O)=O | x | x | 8 | -4 | 1 | x
CCSC1(SCC)N=C(N)C2(C#N)C(c3ccc(F)cc3)C12C#N (configuration not stated) | x | -13 | x | -6 | x | 82*
O=C(c1cccc(F)c1)N1CC[C@H]2[C@H](CO)Nc3ccc(C#Cc4cccc(F)c4)cc3[C@H]21 | x | x | x | 0 | 7 | x
CS(=O)(=O)Nc1cccc(-c2cc(NC=O)c3ncc(-c4ccc(F)c(Cl)c4)n3c2)c1 | 64* | x | 11 | -16 | -16 | x
CCC(NC(=O)Nn1cnnc1)(C(F)(F)F)C(F)(F)F | -4 | 66* | x | 5 | x | 2
CN(C(=O)C=Cc1ccccc1)c1ccccc1 | -46 | 2 | -35 | -5 | -46 | -15
COc1ccc2nc(C)cc(N/N=C/c3cccc(OC)c3O)c2c1 | 95* | 5 | 68* | 13 | 5 | 82*
COc1ccc(-c2ccc([C@@H]3[C@@H](CO)N4C(=O)CN(C(=O)c5ccccc5)C[C@H]34)cc2)cc1 | 14 | x | -5 | -20 | -14 | x
Cc1ccc(S(=O)(=O)N(C)C[C@H]2Oc3c(NC(=O)c4cc(C)nn4C)cccc3C(=O)N([C@H](C)CO)C[C@@H]2C)cc1 | x | x | x | x | 11 | x
O=C(C[C@@H]1CC[C@@H]2[C@H](COC[C@H](O)CN2CC2CCCCC2)O1)NCc1ccc(Cl)cc1 | 35 | x | -1 | -6 | 12 | x
CO[C@H]1CN(C)C(=O)c2cc(NS(=O)(=O)c3cccc(F)c3)ccc2OC[C@H](C)N(C(=O)Cc2cccnc2)C[C@@H]1C | 7 | x | 2 | -5 | 1 | x
C[C@H](CO)N1C[C@H](C)[C@H](CN(C)S(=O)(=O)c2ccc(C(F)(F)F)cc2)OCc2ccccc2-c2c(n(C)c3ccccc23)C1=O | 54 | x | -8 | -2 | 53* | x
CC(C)CC(=O)/C(=C\c1ccc(Cl)cc1Cl)n1cncn1 | x | 8 | x | 60* | x | 86*
C[C@H](CO)N1C[C@H](C)[C@H](CN(C)C(=O)Nc2cc(F)ccc2F)Oc2cc(/C=C/c3ccccc3)ccc2S1(=O)=O | 65* | x | 19 | -7 | 5 | x
O=C(C[C@@H]1C[C@H]2c3cc(NS(=O)(=O)c4ccc(F)cc4)ccc3O[C@H]2[C@@H](CO)O1)NCc1ccc(-c2ccccc2)cc1 | 73* | x | -10 | -8 | 16 | x
Cc1nc2ccc(-c3nc4ccc(N)cc4[nH]3)cc2[nH]1 | 69* | 29 | -19 | x | -19 | 9
OCc1ccc(O)c2ncccc12 | x | -14 | x | x | x | u

Assay outcomes as filed in PubChem BioAssay.
